Experimental data published in PubChem BioAssay (EPA / NIEHS).
Calls of active or inactive are those of the source. The calls were made as follows: active = hit-call score of the fitted dose curve at least 0.9, where 1 is the maximum; inactive = score below 0.9.

Legend:
[1] = read-out: Human Leukocyte Antigen - DR isotype (HLADR), HLA-DRA (gene 3122); experiment: BSK_3C_HLADR: BioMAP Diversity Plus: 3C Assay for Human Leukocyte Antigen - DR isotype (HLADR) Biomarker Activity (AID 2283019); details: primary human endothelial cells (HUVEC); actives raise or lower the signal
Method in brief: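 Endothelial cells from human umbilical vein are treated with test chemical; after 24 h, HLA-DR levels are measured by ELISA. Data are fitted in both directions using DMSO as the baseline.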

[2] = read-out: Interleukin-8 (IL8), CXCL8 (gene 3576); experiment: BSK_3C_IL8: BioMAP Diversity Plus: 3C Assay for Interleukin-8 (IL8) Biomarker Activity (AID 2283020); details: primary human endothelial cells (HUVEC); actives raise or lower the signal
Method in brief: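 Using DMSO-treated wells as the baseline, bidirectional curve fitting was applied to ELISA-measured IL-8 from human umbilical vein endothelial cultures sampled 24 h after compound addition.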

[3] = read-out: Monokine induced gamma interferon (MIG), CXCL9 (gene 4283); experiment: BSK_3C_MIG: BioMAP Diversity Plus: 3C Assay for Monokine induced gamma interferon (MIG) Biomarker Activity (AID 2283021); details: primary human endothelial cells (HUVEC); actives raise or lower the signal;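 as to AC50: MIG protein level measured by immunoassay in the treated endothelial cultures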
Method in brief: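 ELISA-measured MIG in dosed HUVEC 3C cultures at 24 h, analysed by bidirectional fitting with DMSO defining baseline activity.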

[4] = BSK_3C_SRB: Viability Assessment in the BioMAP Diversity Plus: 3C Assay (AID 2283023); details: primary human endothelial cells (HUVEC);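 also: cells read 24 h after compound dosing; fitted both ways against DMSO so a hit may be signal rise or drop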
Method in brief: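 Cells were dosed with chemical, cultured 24 h, fixed with 10% TCA, stained with 0.1% SRB and read at 560 nm. Human umbilical vein endothelium was used; DMSO served as negative control and baseline.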

[5] = read-out: Matrix Metallopeptidase 1 (MMP1), MMP1 (gene 4312); experiment: BSK_BE3C_MMP1: BioMAP Diversity Plus: BE3C Assay for Matrix Metallopeptidase 1 (MMP1) Biomarker Activity (AID 2283024); details: primary human bronchial epithelial cells; actives raise or lower the signal
Method in brief: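 In this multiplexed primary-cell system, human bronchial epithelium received chemicals for 24 h before an ELISA for MMP1. Values reflect bidirectional fits normalised to the DMSO baseline.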

[6] = BSK_3C_Vis: BioMAP Diversity Plus: 3C Assay for Morphology Visualization (AID 2283025); details: primary human endothelial cells (HUVEC);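 also: fitted both ways so gain or loss versus DMSO counts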;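 as to AC50: light microscopy image of cell morphology used as background control; cells imaged 24 h after dosing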
Method in brief: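 Light-microscopy morphology readout, 24 h exposure, human primary umbilical vein endothelium; analysed relative to DMSO with bidirectional fitting.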

[7] = read-out: Pselectin, SELP (gene 6403); experiment: BSK_4H_Pselectin: BioMAP Diversity Plus: 4H Assay for Pselectin Biomarker Activity (AID 2283026); details: primary human endothelial cells (HUVEC); actives raise or lower the signal
Method in brief: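 Bidirectional fits against DMSO gave the endpoint. Cells: primary human umbilical vein endothelium, chemical-treated for 24 h before ELISA detection of P-selectin.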

[8] = BSK_4H_SRB: Viability Assessment in the BioMAP Diversity Plus: 4H Assay (AID 2283027); details: primary human endothelial cells (HUVEC);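 also: cells exposed to compound for 24 h before staining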;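 as to AC50: curves fitted both ways versus DMSO so AC50 may be loss or gain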
Method in brief: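 HUVEC, 24 h post-dose; 10% TCA fix, 0.1% SRB stain, A560 nm. Total protein = overt cytotoxicity, parallel to biomarker read. Bidirectional fit vs DMSO baseline.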

[9] = BSK_BE3C_SRB: Viability Assessment in the BioMAP Diversity Plus: BE3C Assay (AID 2283028); details: primary human bronchial epithelial cells;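 as to AC50: fitted both ways so AC50 may mark signal gain or loss versus DMSO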
Method in brief: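 Overt cytotoxicity was assessed as total protein in confluent human primary bronchial epithelial cultures 24 h after chemical addition, using 0.1% sulforhodamine B staining read at 560 nm.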

Measured: AC50

c1ccc(-c2ccccc2)cc1
inactive: [1] | [2] | [3] | [4] | [5] | [6] | [7] | [8] | [9]

ClC1=C(Cl)[C@]2(Cl)[C@@H]3[C@@H](Cl)[C@H]4O[C@H]4[C@@H]3C1(Cl)C2(Cl)Cl
inactive: [2] | [3] | [5] | [6] | [7] | [8] | [9]
active: [1] 11.5 µM | [4] 11.9 µM

C=CC(N)=O
inactive: [1] | [2] | [3] | [4] | [5] | [6] | [7] | [8] | [9]

CCCCCCOC(=O)c1ccccc1C(=O)OCCCCCC
inactive: [1] | [3] | [5] | [6] | [8] | [9]
active: [2] 31.1 µM | [4] 15.1 µM | [7] 29.3 µM

O=C(O)C(F)(F)C(F)(F)C(F)(F)C(F)(F)C(F)(F)F
inactive: [1] | [2] | [3] | [4] | [5] | [6] | [7] | [8] | [9]

CN(C)CCO
inactive: [1] | [2] | [3] | [4] | [5] | [6] | [7] | [8] | [9]

O=C(NC(=O)c1cc(F)c(F)cc1Cl)Nc1cc(F)ccc1N1CCC(C(=O)O)CC1
inactive: [1] | [2] | [3] | [4] | [5] | [6] | [7] | [8] | [9]

CCCCCCCCCc1ccc(O)cc1
active: [1] 14.1 µM | [2] 15.5 µM | [3] 16.4 µM | [4] 15.5 µM | [5] 16.7 µM | [6] 38.7 µM | [7] 12.5 µM | [8] 14.9 µM | [9] 15.1 µM

Cc1cc2c3c(c1)C(c1ccccc1)=N[C@@H](NC(=O)c1ccncc1)C(=O)N3CC2
inactive: [1] | [2] | [3] | [4] | [5] | [6] | [7] | [8] | [9]

CC1=C2C[C@H]3[C@@H](CC=C4C[C@@H](O)CC[C@@]43C)[C@@H]2CC[C@]12O[C@@H]1C[C@H](C)CN[C@H]1[C@H]2C
inactive: [1] | [2] | [3] | [4] | [5] | [7] | [8] | [9]
active: [6] 4.9 µM

Oc1ccc(Cl)cc1Cl
inactive: [1] | [2] | [3] | [4] | [5] | [6] | [7] | [8] | [9]

Cc1cccc([N+](=O)[O-])c1
inactive: [1] | [2] | [3] | [4] | [5] | [6] | [7] | [8] | [9]

CC(C)(c1ccccc1)c1ccc(O)cc1
active: [1] 39 µM | [2] 35.6 µM | [3] 39.1 µM | [4] 30.2 µM | [6] 37.5 µM | [7] 32.6 µM | [8] 30.5 µM | [9] 32.3 µM
inactive: [5]

Nn1cnnc1
inactive: [1] | [2] | [3] | [4] | [5] | [6] | [7] | [8] | [9]

CCC(C)c1cc([N+](=O)[O-])cc([N+](=O)[O-])c1O (stereo not drawn)
inactive: [3] | [5] | [9]
active: [1] 14 µM | [2] 7.38 µM | [4] 10 µM | [6] 9.8 µM | [7] 10.6 µM | [8] 12.6 µM

CC(C)C(=O)OCC(C)(C)C(OC(=O)C(C)C)C(C)C (stereo not drawn)
inactive: [1] | [2] | [3] | [4] | [5] | [6] | [7] | [8] | [9]

Cc1cc(O)ccc1Cl
inactive: [1] | [2] | [3] | [4] | [5] | [6] | [7] | [8] | [9]

CC(C)(O)C(=O)Nc1ccc([N+](=O)[O-])c(C(F)(F)F)c1
inactive: [1] | [2] | [3] | [4] | [5] | [6] | [7] | [8] | [9]

CCCCCCCCCC[N+](C)(C)CCCCCCCCCC
active: [1] 2.22 µM | [2] 4.54 µM | [3] 5.66 µM | [4] 2 µM | [5] 4.95 µM | [6] 4.15 µM | [7] 1.99 µM | [8] 2.01 µM | [9] 5.15 µM

N#Cc1ccc(N(CC(N)=O)CC(F)(F)F)cc1C(F)(F)F
inactive: [1] | [2] | [3] | [4] | [5] | [6] | [7] | [8] | [9]

CCCCCCCCOC(=O)c1ccccc1C(=O)OCCCCCCCC
active: [1] 12.9 µM
inactive: [2] | [3] | [4] | [5] | [6] | [7] | [8] | [9]

O=C(NC(=O)c1c(F)cccc1F)Nc1cc(Cl)c(OC(F)(F)C(F)F)c(Cl)c1
active: [6] 39 µM
inactive: [1] | [2] | [3] | [4] | [5] | [7] | [8] | [9]

ClC1=C(Cl)[C@]2(Cl)[C@@H]3[C@@H]4C[C@@H]([C@H]5O[C@@H]45)[C@@H]3[C@@]1(Cl)C2(Cl)Cl
inactive: [2] | [3] | [5] | [7] | [8] | [9]
active: [1] 20 µM | [4] 12.5 µM | [6] 13.7 µM

O=S(=O)(O)C(F)(F)C(F)(F)C(F)(F)C(F)(F)F
inactive: [1] | [2] | [3] | [4] | [5] | [6] | [7] | [8] | [9]

C=CC(=O)NCNC(=O)C=C
inactive: [1] | [2] | [3] | [4] | [5] | [6] | [7] | [8] | [9]

CC#Cc1cc(C)nc(Nc2ccccc2)n1
inactive: [1] | [2] | [3] | [4] | [5] | [6] | [7] | [8] | [9]

CN(C)c1nc(=O)n(C2CCCCC2)c(=O)n1C
inactive: [1] | [2] | [3] | [4] | [5] | [6] | [7] | [8] | [9]

CCOCCOC(C)=O
inactive: [1] | [2] | [3] | [4] | [5] | [6] | [7] | [8] | [9]

Cc1ccccc1O
inactive: [1] | [2] | [3] | [4] | [5] | [6] | [7] | [8] | [9]

CCOC(=O)C(O)(c1ccc(Cl)cc1)c1ccc(Cl)cc1
active: [1] 31.3 µM | [2] 31.1 µM | [3] 39.4 µM | [4] 34.5 µM | [5] 8.5 µM | [6] 37.3 µM | [7] 32.2 µM | [8] 32.2 µM
inactive: [9]

Clc1ccc(C(Cl)(Cl)Cl)cc1
inactive: [1] | [2] | [3] | [4] | [5] | [6] | [7] | [8] | [9]

C[C@]12CCC(=O)C=C1CC[C@@H]1[C@@H]2CC[C@]2(C)C(=O)CC[C@@H]12
inactive: [1] | [2] | [3] | [4] | [5] | [6] | [7] | [8] | [9]
